Results reported in PubChem BioAssay (EPA / NIEHS).
Calls of active or inactive are those of the source. How the source made its calls: active means hit-call score of the fitted dose curve at least 0.9, where 1 is the maximum; inactive means score below 0.9.

Assays:
[1] = ATG_ISRE_CIS: Attagene CIS-FACTORIAL HepG2 Assay for human Interferon Regulatory Factor 1 (IRF1) binding to an Interferon-Stimulated Response Element (ISRE) (AID 2282948); conditions: HepG2 ISRE cis-reporter (Attagene), mRNA transcription readout; actives raise or lower the signal
Procedure, shortened: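 Uses HepG2 liver cells transfected with cis-regulated reporters and measures mRNA 24 h post-dosing through RT-PCR, primer-extension labelling and capillary electrophoresis, with DMSO as negative control.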

[2] = ATG_M_32_CIS: Attagene CIS-FACTORIAL HepG2 Assay for M32 Transcription Factor (Internal Marker) (AID 2282949); conditions: HepG2 Attagene cis-factorial M32 reporter, mRNA; actives raise or lower the signal;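 further: background control marker of the multiplexed CIS panel rather than a real target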
Procedure, shortened: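 Transient MRTU transfection of HepG2; 24 h compound treatment; TriZol RNA, oligo(dT) RT, reporter PCR, 6-FAM primer extension, HpaI cut, CE. Gain/loss of signal vs DMSO.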

[3] = ATG_M_06_CIS: Attagene CIS-FACTORIAL HepG2 Assay for M06 Transcription Factor (Internal Marker) (AID 2282950); conditions: HepG2 Attagene CIS-FACTORIAL M06 internal marker reporter; actives raise or lower the signal
Procedure, shortened: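 HepG2 cells transiently transfected with cis-regulated multiple reporter transcription units were exposed to chemical for 24 h; reporter mRNA was quantified by RT-PCR, 6-FAM primer labelling, HpaI digestion and capillary electrophoresis, fitted bidirectionally against DMSO.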

[4] = biological target: Hypoxia-inducible factor 1-alpha (Homo sapiens) (UniProt Q16665); experiment: ATG_HIF1a_CIS: Attagene CIS-FACTORIAL HepG2 Assay for human Hypoxia Inducible Factor 1 (HIF1A) (AID 2282951); conditions: HepG2 Attagene cis-factorial HIF1a reporter transcription; actives raise or lower the signal
Chain of Hypoxia-inducible factor 1-alpha (Homo sapiens) (Q16665 whole entry, looked up): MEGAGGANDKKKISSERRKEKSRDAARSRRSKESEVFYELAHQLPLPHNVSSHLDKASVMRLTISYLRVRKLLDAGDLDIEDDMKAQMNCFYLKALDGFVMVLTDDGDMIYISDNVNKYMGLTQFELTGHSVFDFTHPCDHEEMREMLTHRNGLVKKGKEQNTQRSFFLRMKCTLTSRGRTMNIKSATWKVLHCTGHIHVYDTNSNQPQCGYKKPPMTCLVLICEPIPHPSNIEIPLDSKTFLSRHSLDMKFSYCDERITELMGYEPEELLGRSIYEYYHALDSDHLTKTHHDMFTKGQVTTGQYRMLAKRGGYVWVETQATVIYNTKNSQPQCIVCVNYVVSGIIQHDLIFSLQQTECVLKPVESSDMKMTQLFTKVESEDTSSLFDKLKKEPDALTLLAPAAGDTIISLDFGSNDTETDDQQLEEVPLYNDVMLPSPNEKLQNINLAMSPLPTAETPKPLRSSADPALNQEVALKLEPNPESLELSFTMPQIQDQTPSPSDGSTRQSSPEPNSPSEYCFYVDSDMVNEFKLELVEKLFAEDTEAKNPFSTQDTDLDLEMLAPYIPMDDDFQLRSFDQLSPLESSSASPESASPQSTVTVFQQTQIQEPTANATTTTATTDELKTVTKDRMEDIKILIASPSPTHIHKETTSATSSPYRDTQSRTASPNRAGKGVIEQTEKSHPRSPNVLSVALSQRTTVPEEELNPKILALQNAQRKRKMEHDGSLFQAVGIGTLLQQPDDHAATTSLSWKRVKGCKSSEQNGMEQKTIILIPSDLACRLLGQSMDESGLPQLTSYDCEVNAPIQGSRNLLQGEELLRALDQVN
Procedure, shortened: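 HepG2 cells transiently transfected with multiple cis-regulated reporter transcription units measure endogenous transcription factor activity. After 24 h exposure, reporter mRNA is quantified by RT-PCR with 6-FAM labelling, HpaI digestion and capillary electrophoresis. Bidirectional fitting against DMSO.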

[5] = biological target: Hepatocyte nuclear factor 6 (Homo sapiens) (UniProt Q9UBC0); experiment: ATG_HNF6_CIS: Attagene CIS-FACTORIAL HepG2 Assay for human Hepatocyte Nuclear Factor 6 (HNF6) (AID 2282952); conditions: HepG2 Attagene cis-factorial HNF6 reporter transcription; actives raise or lower the signal
Chain of Hepatocyte nuclear factor 6 (Homo sapiens) (Q9UBC0 whole entry, looked up, the tested form may be a part): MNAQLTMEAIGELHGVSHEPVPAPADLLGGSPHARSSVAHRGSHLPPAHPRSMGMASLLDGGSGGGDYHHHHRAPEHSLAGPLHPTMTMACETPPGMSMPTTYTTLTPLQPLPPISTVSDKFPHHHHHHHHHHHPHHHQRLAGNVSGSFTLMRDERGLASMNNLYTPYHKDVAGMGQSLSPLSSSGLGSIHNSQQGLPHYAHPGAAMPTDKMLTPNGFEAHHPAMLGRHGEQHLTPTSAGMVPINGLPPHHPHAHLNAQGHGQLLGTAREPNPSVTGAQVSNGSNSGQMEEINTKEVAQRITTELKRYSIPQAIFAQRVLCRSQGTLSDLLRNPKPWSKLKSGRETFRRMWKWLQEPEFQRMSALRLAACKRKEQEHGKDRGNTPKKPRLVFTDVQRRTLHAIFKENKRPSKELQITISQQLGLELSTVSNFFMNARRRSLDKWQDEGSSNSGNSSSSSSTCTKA
Procedure, shortened: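 Using cis-element reporters in HepG2 liver cells, the assay tracks endogenous factor-driven transcription 24 h post-dosing. Signal comes from 6-FAM-labelled, HpaI-digested RT-PCR fragments, with gain or loss scored against DMSO.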

[6] = biological target: Heat shock factor protein 1 (Homo sapiens) (UniProt Q00613); experiment: ATG_HSE_CIS: Attagene CIS-FACTORIAL HepG2 Assay for human Heat Shock Transcription Factor 1 (HSE) (AID 2282953); conditions: HepG2 HSE cis-reporter, Attagene RNA transcription; actives raise or lower the signal
Chain of Heat shock factor protein 1 (Homo sapiens) (Q00613 whole entry, looked up): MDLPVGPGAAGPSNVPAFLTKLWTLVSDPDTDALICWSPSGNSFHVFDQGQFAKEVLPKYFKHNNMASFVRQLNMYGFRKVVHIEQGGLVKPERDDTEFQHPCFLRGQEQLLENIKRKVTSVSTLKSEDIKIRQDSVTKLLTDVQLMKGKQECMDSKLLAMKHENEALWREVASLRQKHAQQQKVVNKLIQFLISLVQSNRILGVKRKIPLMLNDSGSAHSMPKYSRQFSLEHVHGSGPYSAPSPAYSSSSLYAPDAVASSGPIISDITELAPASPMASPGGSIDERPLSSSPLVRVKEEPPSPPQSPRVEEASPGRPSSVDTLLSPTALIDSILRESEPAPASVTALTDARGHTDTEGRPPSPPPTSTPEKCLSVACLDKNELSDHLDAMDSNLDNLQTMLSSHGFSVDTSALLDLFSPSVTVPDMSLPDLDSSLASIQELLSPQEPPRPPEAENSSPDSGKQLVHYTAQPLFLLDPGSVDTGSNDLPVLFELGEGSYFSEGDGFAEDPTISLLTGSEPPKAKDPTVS
Procedure, shortened: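 HepG2 cells transiently transfected with multiple reporter transcription units under cis-regulatory promoter control, measuring endogenous transcription factor activity. After 24 h chemical exposure, reporter mRNA quantified by RT-PCR, fluorescent labelling, HpaI digestion and capillary electrophoresis; bidirectional fit versus DMSO.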

[7] = ATG_MRE_CIS: Attagene CIS-FACTORIAL HepG2 Assay for human Metal Responsive Element (MRE) (AID 2282954); conditions: HepG2 MRE cis-reporter transcription, Attagene multiplex; actives raise or lower the signal
Procedure, shortened: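 Multiplexed cis-reporter assay in human HepG2 liver cells, 24 h incubation with test chemical. Reporter transcripts measured by RT-PCR and capillary electrophoresis; values from bidirectional curve fitting versus DMSO.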

[8] = biological target: Paired box protein Pax-6 (Homo sapiens) (UniProt P26367); experiment: ATG_Pax6_CIS: Attagene CIS-FACTORIAL HepG2 Assay for human Paired Box 6 (PAX6) (AID 2282956); conditions: HepG2 CIS-FACTORIAL PAX6 reporter transcription, RNA readout; actives raise or lower the signal
Chain of Paired box protein Pax-6 (Homo sapiens) (P26367 whole entry, looked up): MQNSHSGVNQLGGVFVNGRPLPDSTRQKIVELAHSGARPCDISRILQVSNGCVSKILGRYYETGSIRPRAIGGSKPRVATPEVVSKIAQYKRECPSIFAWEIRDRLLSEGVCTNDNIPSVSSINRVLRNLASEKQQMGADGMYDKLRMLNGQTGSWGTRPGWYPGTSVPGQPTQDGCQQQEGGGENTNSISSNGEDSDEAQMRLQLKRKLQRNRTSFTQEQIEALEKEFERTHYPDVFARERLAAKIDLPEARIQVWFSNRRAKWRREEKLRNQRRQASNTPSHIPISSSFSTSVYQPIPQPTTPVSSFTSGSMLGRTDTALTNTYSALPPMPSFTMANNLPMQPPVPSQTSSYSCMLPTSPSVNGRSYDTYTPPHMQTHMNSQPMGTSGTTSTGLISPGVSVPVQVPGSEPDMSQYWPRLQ
Procedure, shortened: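 DMSO-referenced bidirectional fits of reporter mRNA fluorescence; HepG2 with transient cis-promoter MRTUs, 24 h post-dose, RT-PCR plus capillary electrophoresis detection.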

[9] = ATG_PXRE_CIS: Attagene CIS-FACTORIAL HepG2 Assay for human Pregnane X Receptor Element (PXRE) (AID 2282957); conditions: HepG2 Attagene CIS-FACTORIAL PXRE reporter, mRNA; actives raise or lower the signal
Procedure, shortened: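 Using HepG2 transfected with multiple reporter transcription units, endogenous factor-driven transcription was scored as reporter mRNA after 24 h exposure.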

[10] = ATG_PPRE_CIS: Attagene CIS-FACTORIAL HepG2 Assay for human Peroxisome Proliferator-activated Response Element (PPRE) (AID 2282958); conditions: HepG2 PPRE cis-element reporter, Attagene transcription factor profiling; actives raise or lower the signal
Procedure, shortened: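 HepG2 cells are transiently transfected with multiplexed cis-promoter reporter units to report endogenous PPAR activity. After 24 h dosing, reporter mRNA is read by RT-PCR and capillary electrophoresis. Fitting is bidirectional against DMSO.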

[11] = ATG_RORE_CIS: Attagene CIS-FACTORIAL HepG2 Assay for human RAR-related Orphan Receptor Element (RORE) (AID 2282959); conditions: HepG2 Attagene cis-factorial RORE reporter, mRNA; actives raise or lower the signal
Procedure, shortened: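 HepG2 cells carrying transiently transfected cis-regulated reporter units; RORE-driven reporter mRNA quantified 24 h post-dosing by RT-PCR, 6-FAM primer extension, HpaI digestion and capillary electrophoresis. Bidirectional fit versus DMSO.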

[12] = ATG_Sox_CIS: Attagene CIS-FACTORIAL HepG2 Assay for human SRY-box transcription factor (SOX) (AID 2282960); conditions: HepG2 Attagene cis-factorial SOX reporter, mRNA; actives raise or lower the signal
Procedure, shortened: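 HepG2 cells transiently transfected with multiple cis-regulated reporter units, then dosed for 24 h. Reporter mRNA quantified by RT-PCR, fluorescent labelling, HpaI digestion and capillary electrophoresis; bidirectional fit versus DMSO.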

[13] = biological target: Transcription factor Sp1 (Homo sapiens) (UniProt P08047); experiment: ATG_Sp1_CIS: Attagene CIS-FACTORIAL HepG2 Assay for human Specificity Protein 1 (Sp1) (AID 2282961); conditions: HepG2 Sp1 cis-reporter transcription, actives raise or lower the signal
Chain of Transcription factor Sp1 (Homo sapiens) (P08047 whole entry, looked up): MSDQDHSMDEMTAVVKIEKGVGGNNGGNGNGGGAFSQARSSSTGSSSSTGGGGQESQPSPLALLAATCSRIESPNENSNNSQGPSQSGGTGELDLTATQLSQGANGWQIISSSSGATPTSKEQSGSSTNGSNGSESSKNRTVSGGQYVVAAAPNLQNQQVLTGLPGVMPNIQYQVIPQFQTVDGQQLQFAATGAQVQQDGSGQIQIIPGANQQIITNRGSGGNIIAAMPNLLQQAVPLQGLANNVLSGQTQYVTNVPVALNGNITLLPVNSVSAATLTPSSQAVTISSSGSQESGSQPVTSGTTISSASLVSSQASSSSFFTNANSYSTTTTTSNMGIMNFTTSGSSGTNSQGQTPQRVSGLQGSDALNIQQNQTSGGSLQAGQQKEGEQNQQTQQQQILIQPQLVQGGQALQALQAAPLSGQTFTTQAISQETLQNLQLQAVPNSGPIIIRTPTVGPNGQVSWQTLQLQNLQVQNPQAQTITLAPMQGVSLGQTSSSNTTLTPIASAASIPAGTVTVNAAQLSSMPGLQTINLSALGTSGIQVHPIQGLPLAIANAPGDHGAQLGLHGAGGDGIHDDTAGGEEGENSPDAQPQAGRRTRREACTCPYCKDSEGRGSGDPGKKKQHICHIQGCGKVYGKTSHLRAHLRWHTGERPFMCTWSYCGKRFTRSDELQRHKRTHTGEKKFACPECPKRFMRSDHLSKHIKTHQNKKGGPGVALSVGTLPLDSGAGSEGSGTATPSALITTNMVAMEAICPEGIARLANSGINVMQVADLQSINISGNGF
Procedure, shortened: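 HepG2 cells transiently transfected with multiplexed cis-regulated reporter constructs, chemical exposure 24 h. Reporter mRNA quantified by RT-PCR with capillary electrophoresis; bidirectional fit relative to DMSO.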

[14] = ATG_SREBP_CIS: Attagene CIS-FACTORIAL HepG2 Assay for human Sterol Regulatory Element Binding (SREBP) (AID 2282962); conditions: HepG2 Attagene cis-factorial SREBP reporter, mRNA; actives raise or lower the signal
Procedure, shortened: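 In this cis-format assay, HepG2 liver cells express reporters controlled by promoter elements responsive to native transcription factors. Exposure lasts 24 h; reporter mRNA fluorescence from capillary electrophoresis gives the signal, fitted bidirectionally against DMSO.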

[15] = biological target: Signal transducer and activator of transcription 3 (Homo sapiens) (UniProt P40763); experiment: ATG_STAT3_CIS: Attagene CIS-FACTORIAL HepG2 Assay for human Signal Transducer and Activator of Transcription 3 (STAT3) (AID 2282963); conditions: HepG2, Attagene cis-factorial STAT3 reporter transcription; actives raise or lower the signal
Chain of Signal transducer and activator of transcription 3 (Homo sapiens) (P40763 whole entry, looked up): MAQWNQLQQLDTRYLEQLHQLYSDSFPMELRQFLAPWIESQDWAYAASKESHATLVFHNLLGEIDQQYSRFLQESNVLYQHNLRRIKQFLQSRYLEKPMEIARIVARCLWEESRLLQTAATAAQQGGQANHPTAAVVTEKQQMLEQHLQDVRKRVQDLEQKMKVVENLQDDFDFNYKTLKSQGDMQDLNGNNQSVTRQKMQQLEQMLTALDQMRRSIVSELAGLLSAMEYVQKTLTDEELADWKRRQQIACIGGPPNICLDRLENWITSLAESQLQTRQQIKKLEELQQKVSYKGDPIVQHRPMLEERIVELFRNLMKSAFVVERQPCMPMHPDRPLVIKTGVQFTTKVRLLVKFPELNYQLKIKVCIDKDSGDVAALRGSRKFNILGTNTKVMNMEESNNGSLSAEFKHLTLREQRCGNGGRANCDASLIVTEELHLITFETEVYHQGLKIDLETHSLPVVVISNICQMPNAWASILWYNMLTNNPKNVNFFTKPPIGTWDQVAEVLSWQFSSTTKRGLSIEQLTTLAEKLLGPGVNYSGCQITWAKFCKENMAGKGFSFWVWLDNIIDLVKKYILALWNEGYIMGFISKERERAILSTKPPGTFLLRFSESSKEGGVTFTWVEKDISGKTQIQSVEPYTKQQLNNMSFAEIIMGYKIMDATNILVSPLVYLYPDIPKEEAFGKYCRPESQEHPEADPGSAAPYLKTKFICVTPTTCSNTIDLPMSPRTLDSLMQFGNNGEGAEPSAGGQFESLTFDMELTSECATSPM
Procedure, shortened: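 Cis-factorial format: endogenous transcription factors in HepG2 drive transfected reporter units. After 24 h treatment, reporter RNA was reverse-transcribed, amplified, FAM-labelled and HpaI-digested before CE analysis; activity scored in both directions against DMSO.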

[16] = ATG_TA_CIS: Attagene CIS-FACTORIAL HepG2 Assay for human TA Basal Promoter (AID 2282964); conditions: HepG2 Attagene CIS-factorial TA basal promoter reporter; actives raise or lower the signal
Procedure, shortened: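 HepG2 cells transiently transfected with multiplexed cis-promoter reporter units, dosed 24 h. Reporter mRNA measured by RT-PCR, 6-FAM labelling, HpaI digestion and capillary electrophoresis; bidirectional fit versus DMSO baseline, serving as background control.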

[17] = ATG_TCF_b_cat_CIS: Attagene CIS-FACTORIAL HepG2 Assay for human T-Cell-Factor with beta-catenin (TCF/b-cat) (AID 2282965); conditions: HepG2 TCF/beta-catenin cis-reporter transcription, actives raise or lower the signal
Procedure, shortened: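 Endogenous TCF/LEF activity read as reporter transcript level via RT-PCR and capillary electrophoresis fluorescence in transfected HepG2, 24 h exposure; gain or loss of signal fitted against DMSO controls.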

[18] = ATG_TGFb_CIS: Attagene CIS-FACTORIAL HepG2 Assay for human Transforming Growth Factor (TGF) (AID 2282967); conditions: HepG2 Attagene CIS TGFb reporter, mRNA transcription; actives raise or lower the signal
Procedure, shortened: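 HepG2 cells transiently transfected with cis-promoter-driven multiplexed reporter units; 24 h compound exposure. Reporter mRNA measured by RT-PCR, 6-FAM labeling, HpaI digestion and capillary electrophoresis; bidirectional fit versus DMSO baseline.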

[19] = ATG_TAL_CIS: Attagene CIS-FACTORIAL HepG2 Assay for human TAL Basal Promoter (AID 2282966); conditions: HepG2 Attagene cis-factorial TAL promoter reporter; actives raise or lower the signal;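 further: background control endpoint measuring basal TAL promoter reporter mRNA not a specific factor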
Procedure, shortened: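 After 24 hours of chemical exposure, transfected HepG2 cells yielded RNA that was converted to 6-FAM-labelled, HpaI-digested reporter fragments for capillary electrophoresis. Values derive from bidirectional fitting against DMSO controls.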

Measured: AC50

CCOP(=S)(OCC)O/N=C(\C#N)c1ccccc1
active: [4] 67.2 µM | [9] 2.2 µM | [10] 7.85 µM
not listed: [19]
inactive: all other assays above

CCCCC(CC)C(=O)Cl (stereo not drawn)
not listed: [10] | [17]
inactive: all other assays above

Cc1cc(C(C)(C)c2ccc(O)c(C)c2)ccc1O
active: [1] 50 µM | [4] 30.3 µM | [5] 93.9 µM | [6] 39.5 µM | [7] 50.6 µM | [8] 50 µM | [9] 1.7 µM | [12] 50 µM | [14] 30.3 µM | [15] 93.9 µM | [17] 41.3 µM
inactive: [2] | [3] | [11] | [13] | [16] | [19] | [18]

c1ccc(-c2cccc(-c3ccccc3)c2)cc1
active: [9] 11.3 µM | [18] 56.6 µM
not listed: [10] | [13]
inactive: all other assays above

CCCCCCCCCCBr
active: [9] 27.7 µM
not listed: [10]
inactive: all other assays above

BrCCCCBr
not listed: [10] | [13]
inactive: all other assays above

COC(F)(C(F)(F)C(F)(F)F)C(F)(C(F)(F)F)C(F)(F)F (stereo not drawn)
not listed: [13]
inactive: all other assays above
